Source: PubChem (The Scripps Research Institute Molecular Screening Center)
EBNA-1 inh = EBNA-1 DNA-binding inhibitors, primary screen, biochemical, fluorescence polarization; inhibition, % at 14.8 µM; AID 1950, 2009; 300,000 tested, 0.34% active; in the data active = inhibition above about 28%
ZTA DNA inh = blocks Epstein-Barr virus ZTA, an EBNA-1 counter-screen. ZTA-DNA binding, fluorescence polarization. inhibition, % at 11 µM. 320,000 tested, 0.15% active; in the data active = inhibition above about 33%
rCAG binder = binders of r(CAG) RNA repeats, primary screen, biochemical, fluorescence; 370,000 tested, 1.3% active; r(CAG) RNA repeat, TO-PRO-1 dye displacement fluorescence; inhibition, % at 3 µM;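 active = inhibition above the plate cutoff, the mean of all test compounds on that plate plus 3 SD, cut at about 35% in these data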;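 note: 0% = DMSO alone and 100% = 100 µM mitoxantrone as full dye displacement; higher means more dye released from RNA so lower well fluorescence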
PAFAH2 FP inh = PAFAH2 enzyme inhibitors, primary screen, biochemical, fluorescence polarization, human; recombinant PAFAH2, FP-rhodamine activity probe; AID 492956, 2010; inhibition, % at 3.39 µM; 340,000 tested, 0.99% active; Platelet-activating factor acetylhydrolase 2, cytoplasmic (Homo sapiens), Q99487;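 active = inhibition above the mean over all tested compounds plus 3 SD, cut at about 30% in these data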;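 note: inhibitors block probe labeling of enzyme so polarization drops; 0% = enzyme with DMSO and 100% = wells lacking PAFAH2 protein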
PAFAH1B2 FP inh = PAFAH1B2 enzyme inhibitors, primary screen, biochemical, fluorescence polarization, human; Platelet-activating factor acetylhydrolase IB subunit alpha2 (Homo sapiens), P68402; AID 492953, 2010; inhibition, % at 3.39 µM; 340,000 tested, 1.2% active; recombinant PAFAH1B2, FP-rhodamine activity probe;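 active = inhibition above the mean of all tested compounds plus 3 SD, cut at about 24% in these data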;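 note: 0% = enzyme with DMSO and 100% = wells lacking PAFAH1B2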
Target sequence (P68402 whole entry, looked up): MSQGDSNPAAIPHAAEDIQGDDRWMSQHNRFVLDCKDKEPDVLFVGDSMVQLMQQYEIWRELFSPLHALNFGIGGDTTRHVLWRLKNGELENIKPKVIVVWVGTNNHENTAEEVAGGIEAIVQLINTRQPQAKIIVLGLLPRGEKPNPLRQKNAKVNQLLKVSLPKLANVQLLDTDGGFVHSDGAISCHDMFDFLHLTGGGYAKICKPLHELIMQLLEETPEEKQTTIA
PAFAH1B3 FP inh = PAFAH1B3 enzyme inhibitors, primary screen, biochemical, fluorescence polarization, human | AID 492972, 2010 | Platelet-activating factor acetylhydrolase IB subunit alpha1 (Homo sapiens), Q15102 | inhibition, % at 3.39 µM | 340,000 tested, 0.28% active | recombinant PAFAH1B3, FP-rhodamine probe;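 active = inhibition above the screen-wide average of all tested compounds plus 3 SD, cut at about 25% in these data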;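 note: 0% = enzyme with DMSO only and 100% = wells lacking PAFAH1B3 protein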
Target sequence (Q15102 whole entry, looked up): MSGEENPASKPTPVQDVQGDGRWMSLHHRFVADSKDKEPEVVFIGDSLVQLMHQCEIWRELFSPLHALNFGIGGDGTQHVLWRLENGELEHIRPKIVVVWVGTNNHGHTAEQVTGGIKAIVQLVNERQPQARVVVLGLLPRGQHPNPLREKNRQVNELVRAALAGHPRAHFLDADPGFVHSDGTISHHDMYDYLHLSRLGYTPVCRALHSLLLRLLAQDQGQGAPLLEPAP
Active calls of the source: *; . = not tested or not shown; ! = a repeat was not active. Sampled rows, rich in hits. Any-hit rate of the full collection: about 2.9%.

SMILES	EBNA-1 inh	ZTA DNA inh	rCAG binder	PAFAH2 FP inh	PAFAH1B2 FP inh	PAFAH1B3 FP inh
CC1=CC(=O)c2c(O)ccc(O)c2C1=O	42.2*	35.9*	.	.	.	.
O=C(Nc1ccc(F)cc1)Nc1c(-c2ccc(C(F)(F)F)cc2)nc2ncccn12	.	.	17.5	.	.	.
COc1ccc(NC(=O)CN2C(=O)S/C(=C/c3cccn3-c3ccc(C(=O)O)cc3)C2=O)cc1	.	.	24.0	9.2	5.8	4.5
CC1(C)S[C@@H]2[C@H](NC(=O)[C@H](N)c3ccccc3)C(=O)N2[C@H]1C(=O)O	-7.6	3.8	57.8*!	-5.1	0.5	4.3
Cc1c(C)c2c(OCC(=O)NCc3ccccn3)cc3c(c2oc1=O)CCC(C)(C)O3	-1.3	-14.8	-5.1	84.7*	5.8	9.6
O=C(O)c1ncn(Cc2ccc(Br)cc2)c1C(=O)O	4.0	12.0	0.5	8.5	24.9*	7.9
CCOC(=O)C(Cc1ccc(OC)c([N+](=O)[O-])c1)NC(=O)CCC(=O)Nc1ccc(OC)cc1 (stereo unspecified)	-23.1	8.9	-3.3	.	.	.
COc1cc(C(=O)OCC(=O)Nc2ccc3c(c2)OC(F)(F)O3)ccc1OCc1c(C)noc1C	-6.5	-3.7	0.7	75.4*	-0.2	-4.5
Oc1oc(-c2ccco2)nc1C=Nc1cccc(Cl)c1	7.5	-17.0	4.2	74.8*	2.2	11.0
CN1CCCN(S(=O)(=O)c2ccc3c(c2)n(C)c(=O)c(=O)n3C)CC1	.	.	4.2	.	.	.
Cc1ccc(Cl)cc1NC(=O)c1ccc(NC(=O)CCC(=O)O)cc1	-6.9	-15.4	1.7	3.0	3.0	-2.2
CC[C@H](C)Cc1cn([C@@H](CCCN=C(NC(=O)OC(C)(C)C)NC(=O)OC(C)(C)C)C(=O)NCCCCCCCCCCC(=O)N2CCN(C(=O)OC(C)(C)C)CC2)nn1	20.7	-2.7	.	4.3	11.7	26.7*
CCOC(=O)[C@@]12CN(C(=O)OC(C)(C)C)CC=C1N(Cc1ccc(OC)cc1)C(=O)[C@H]2CC(=O)N1CCOCC1	.	.	3.1	.	.	.
CCc1ccc2[nH]c(O)c(N=NC3=NC(=O)CS3)c2c1	-8.4	-16.7	10.4	-4.5	34.4*	8.9
CCCCCOC(=O)c1ccc(OC(=O)c2cncc(Br)c2)cc1	2.9	-5.1	-0.7	8.2	6.3	3.5
C[C@H](CO)N1C[C@H](C)[C@@H](CN(C)C(=O)c2ccc(N3CCN(C)CC3)cc2)OCc2cn(nn2)CCCC1=O	.	.	-0.5	.	.	.
O=C(COC(=O)c1cccc(Br)c1)Nc1cccc(S(=O)(=O)N2CCCCC2)c1	.	.	3.9	.	.	.
O=C(c1cc(-c2ccc(F)cc2)nc2ccccc12)N1CCC1	.	.	1.6	-3.2	2.3	3.0
COc1ccccc1C(=O)N(Cc1ccccn1)CC1CCCO1 (stereo unspecified)	.	.	6.4	.	.	.
CCCc1cc(=O)oc2c3c(cc(OCC(=O)NCCN4CCOCC4)c12)OC(C)(C)CC3	1.1	-4.7	-9.2	52.2*	2.9	-2.1
COc1ccc2ccccc2c1C(O)c1nccn1C (stereo unspecified)	1.8	-4.1	-277.7	44.5*	32.1*	39.0*
CCOC(=O)c1ccc(NC(=O)C2(c3ccc(Cl)cc3)CCCC2)cc1	3.0	7.4	-0.1	-8.9	29.3*	-1.3
COc1cccc(NC(=O)C2CCCN2C(=O)NCc2ccccc2OC)c1 (stereo unspecified)	.	.	2.6	.	.	.
CC(=O)Oc1cc(C(=O)OCC(=O)N2CCc3ccccc3C2)cc(OC(C)=O)c1OC(C)=O	.	.	14.5	36.0*	11.5	6.9
COc1ccc(CN2C(=O)c3ccccc3C2C(=O)NC2CCC(C)CC2)c(OC)c1 (stereo unspecified)	5.0	-6.6	7.5	1.2	25.7*	10.6
SMILES	EBNA-1 inh	ZTA DNA inh	rCAG binder	PAFAH2 FP inh	PAFAH1B2 FP inh	PAFAH1B3 FP inh
CC1CCN(S(=O)(=O)c2cccc(C(=O)Nc3nncs3)c2)CC1	1.3	7.0	6.6	5.0	25.8*	5.7
O=C(CN1CCN(S(=O)(=O)c2ccc(F)cc2)CC1)NC1CCCC1	-2.7	-15.9	-4.3	3.0	11.2	3.0
O=C1CSC(c2ccccc2O)N1Cc1ccccc1 (stereo unspecified)	-3.4	20.1	0.5	-5.1	24.8*	7.4
COc1ccc(C(=O)CSc2nnc(-c3ccc(C(C)(C)C)cc3)n2C)cc1	.	.	5.6	.	.	.
Cc1nn(C(=O)c2ccco2)c(C)c1Sc1ccccc1	-8.9	-14.8	1.3	51.5*	2.7	11.1
CCOC(=O)N1CCN(C(=O)C[C@H]2C[C@@]3(C(=O)OC)C(=C[C@H](COCc4ccccc4)O[C@@H]3C)N(Cc3cccc4ccccc34)C2=O)CC1	.	.	11.6	.	.	.
CC(C)C(C(=O)O)N1C(=O)/C(=C/C=C/c2ccco2)SC1=S (stereo unspecified)	41.5*	99.3*	.	60.6*	16.8	23.1
CC1CCCC(NC(=O)COC(=O)c2ccc(N(C)C)cc2)C1C (stereo unspecified)	-8.1	-21.9	-6.2	82.4*	4.3	0.7
Nc1cc(=O)[nH]c(SCc2cccc3ccccc23)n1	-0.7	4.9	6.5	-3.8	4.8	0.2
COc1ccc(S[C@]2(C(=O)N3CCN(c4ncccn4)CC3)CC(=O)N(C(=O)C3CC3)[C@@H]2c2ccc(OC)cc2)cc1	.	.	13.9	.	.	.
CC(CCN1CCC(C(O)(c2ccccc2)c2ccccc2)CC1)Oc1ccc(F)cc1 (stereo unspecified)	.	.	-0.9	.	.	.
Cc1ccc(C(=O)NN2C(=O)c3ccc(S(=O)(=O)c4ccc(C(=O)O)cc4)cc3C2=O)cc1	-1.9	-5.3	3.0	5.1	24.2*	3.1
CC(=O)OC12CCCN(C1)/C(=C/c1ccccc1)C2 (stereo unspecified)	.	.	0.1	.	.	.
Nc1nc(NCC(=O)O)nc(NCc2ccccc2)c1[N+](=O)[O-]	-0.7	-4.4	3.6	-1.1	27.7*	10.4
COC(=O)C[C@@H]1CC[C@@H]2[C@@H](COc3ccc(NC(=O)c4ccc(F)cc4)cc3C(=O)N2C)O1	.	.	2.7	.	.	.
CCN(C(=O)CN1C(=O)NC(c2ccccc2)(c2ccc(C)c(C)c2)C1=O)C1CCCCC1 (stereo unspecified)	.	4.0	2.4	-2.0	26.2*	6.1
CCC(NC(=O)c1ccccc1Br)c1ccccc1 (stereo unspecified)	3.8	-1.6	-1.2	-7.3	2.0	15.0
COc1ccc(CCNC(=O)CN(c2ccc(OC)c(OC)c2)S(=O)(=O)c2ccc(C)cc2)cc1	-4.2	-11.2	0.1	-4.5	7.0	-4.0
Cc1ccc(S(=O)(=O)Oc2ccc(/C=N/NC(=O)c3nn(C)cc3[N+](=O)[O-])cc2)cc1	6.1	7.0	9.2	-3.3	28.5*	-4.3
COc1ccc(/C=N/NS(=O)(=O)c2ccccc2)cc1OC	1.1	1.7	0.4	-1.3	-0.1	5.8
C[C@H](NC(=O)c1ccc2ccccc2c1)C(=O)N1CCC2(CC1)NCCc1[nH]cnc12	-6.1	-20.4	0.0	2.0	-0.9	0.3
CC1CCN(S(=O)(=O)c2ccc(Br)s2)CC1	1.2	11.4	-1.2	-7.2	28.7*	-0.6
O=C(/C=C/c1ccco1)c1cccc([N+](=O)[O-])c1	.	.	38.8*	17.7	2.6	4.7
